# Experimental data published in PubChem BioAssay AID1224921 (Broad Institute, 2016).
# The whole screen tested about 1,400 compounds, of which about 350 (25%) were called active. About 2% were inconclusive and are not listed. These entries were drawn from the full list. Entries with a potency or affinity are not part of this list. Unmarked numbers belong to inactive results. How the calls were made is not given here.
# Experiment: C. difficile growth inhibition, confirmation, 4-point retest (AID 1224921);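 further: plate controls were DMSO wells for no effect and levofloxacin 16 µg/mL wells for full effect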
# Settings: Clostridioides difficile clinical isolate growth, OD600, 24 h, active compounds read low; at 30 µM unless noted
row,SMILES,max activity
1,C/C=C/c1cnc2c(c1)C(=O)N([C@@H](C)CO)C[C@H](C)[C@H](CN(C)Cc1ccc(F)cc1)O2,9.72%
2,O=C(N[C@H]1C=C[C@@H](CC(=O)N2CCc3ccccc3C2)O[C@@H]1CO)C1CC1,-6.96%
3,CC(C)C#Cc1ccc2c(c1)O[C@@H](CN(C)Cc1cccnc1)[C@H](C)CN([C@H](C)CO)S2(=O)=O,36.4%
4,COc1ccc(-c2ccc([C@@H]3[C@H](C#N)N(C(=O)C4CCCC4)[C@H]3CO)cc2)cc1,-7.24% [at 1.95 µM]
5,C/C=C/c1cnc2c(c1)C(=O)N([C@H](C)CO)C[C@H](C)[C@H](CN(C)Cc1ccc(F)cc1)O2,14.8%
6,COc1cccc(-c2ccc3c(c2)O[C@H](CN(C)Cc2ccncc2)[C@@H](C)CN([C@@H](C)CO)S3(=O)=O)c1,21.8% [at 35 µM]
7,CO[C@H]1CN(C)C(=O)c2cc(NC(=O)c3cccc(F)c3)ccc2OC[C@@H](C)N(C(C)=O)C[C@H]1C,19% [at 8 µM]
8,CC(C)CC#Cc1ccc2c(c1)O[C@H](CN(C)Cc1cccnc1)[C@@H](C)CN([C@@H](C)CO)S2(=O)=O,39.7%
9,CO[C@H]1CN(C)C(=O)c2cc(NC(=O)Nc3cccc(F)c3)ccc2OC[C@@H](C)N(C)C[C@H]1C,-11.4% [at 1.95 µM]
10,C[C@H](CO)N1C[C@H](C)[C@@H](CN(C)Cc2cccnc2)Oc2cc(C#CC3CCCCC3)ccc2S1(=O)=O,30.4%
11,O=C(C[C@H]1C[C@@H]2c3cc(NC(=O)Nc4ccc(F)cc4)ccc3O[C@@H]2[C@H](CO)O1)NC1CCCCC1,16%
12,CCCC(=O)Nc1ccc2c(c1)OC[C@@H](C)N(Cc1ccncc1)C[C@H](C)[C@H](OC)CN(C)C2=O,14.1%
13,O=C(C[C@@H]1C[C@H]2c3cc(NC(=O)Nc4ccc(C(F)(F)F)cc4)ccc3O[C@H]2[C@@H](CO)O1)NC1CCCCC1,-15.4% [at 1.95 µM]
14,CO[C@H]1CN(C)C(=O)c2cc(NC(=O)c3ccccc3)ccc2OC[C@H](C)N(C(=O)CN(C)C)C[C@H]1C,-13% [at 1.95 µM]
15,CO[C@@H]1CN(C)C(=O)c2cc(NC(=O)c3cc(C)on3)ccc2OC[C@@H](C)N(C(C)=O)C[C@@H]1C,-12.6% [at 1.95 µM]
16,O=C(C[C@H]1CC[C@H]2[C@@H](COC[C@H](O)CN2Cc2cc(F)ccc2F)O1)NCc1ccc(F)cc1,-6.27%
17,O=C(C[C@H]1CC[C@H]2[C@@H](COC[C@@H](O)CN2Cc2cc(F)ccc2F)O1)NCc1ccc(Cl)cc1,12.5%
18,C[C@H](CO)N1C[C@H](C)[C@H](CN(C)C)Oc2cc(-c3ccccc3F)ccc2S1(=O)=O,-3.75% [at 1.95 µM]
19,COc1ccc(S(=O)(=O)Nc2cccc3c2O[C@@H](CN(C)S(=O)(=O)c2c(C)noc2C)[C@H](C)CN([C@H](C)CO)C3=O)cc1,14.4%
20,Cc1ccc(-c2ccc3c(c2)O[C@@H](CN(C)Cc2ccncc2)[C@@H](C)CN([C@@H](C)CO)S3(=O)=O)cc1,21.6%

row,SMILES,max activity
1,CCC(=O)Nc1ccc2c(c1)OC[C@@H](C)N(CC1CCCCC1)C[C@H](C)[C@H](OC)CN(C)C2=O,11.5%
2,CC(C)[C@@H](C)NC(=O)N(C)C[C@@H]1OCc2ccccc2-c2ccccc2C(=O)N([C@@H](C)CO)C[C@H]1C,34.8%
3,CO[C@H]1CN(C)C(=O)c2ccc(NC(=O)C3CC3)cc2OC[C@@H](C)N(Cc2cncnc2)C[C@@H]1C,-5.55%
4,COc1ccc(-c2ccc3n(c2=O)C[C@H]2[C@H](CO)[C@@H](C(=O)N4CCOCC4)[C@@H]3N2C)cc1,-4.95%
5,CC(C)CC#Cc1ccc2c(c1)O[C@H](CN(C)Cc1ccncc1)[C@H](C)CN([C@H](C)CO)S2(=O)=O,19.2% [at 8 µM]
6,C[C@H]1CN([C@@H](C)CO)C(=O)c2cc(C#CCN(C)C)cnc2O[C@@H]1CN(C)Cc1ccc(C(=O)O)cc1,-11.6% [at 1.95 µM]
7,O=C(Nc1ccc(Cl)c(Cl)c1)N[C@@H]1CC[C@@H](CCn2cc(C3CCCCC3)nn2)O[C@@H]1CO,30.5% [at 0.5 µM]
8,COc1ccccc1CNC(=O)C[C@H]1C[C@@H]2c3cc(NC(=O)NC4CCCC4)ccc3O[C@@H]2[C@@H](CO)O1,12.1%
9,C[C@@H]1CN([C@H](C)CO)S(=O)(=O)c2ccc(C#Cc3ccc(F)cc3)cc2O[C@@H]1CN(C)S(C)(=O)=O,-24% [at 1.95 µM]
10,C[C@H](CO)N1C[C@H](C)[C@@H](CN(C)C)Oc2cc(C#Cc3ccc(F)cc3)ccc2S1(=O)=O,18.3%
11,COc1cccc(C#Cc2ccc3c(c2)O[C@@H](CN(C)C)[C@H](C)CN([C@@H](C)CO)S3(=O)=O)c1,41.9%
12,CC(C)NC(=O)N(C)C[C@H]1Oc2cc(C#Cc3cccc(F)c3)ccc2S(=O)(=O)N([C@@H](C)CO)C[C@@H]1C,30.3%
13,C[C@@H]1CN([C@@H](C)CO)S(=O)(=O)c2ccc(C#Cc3cccc(F)c3)cc2O[C@@H]1CN(C)C,8.04%
14,COc1cccc(C#Cc2ccc3c(c2)O[C@H](CN(C)C)[C@@H](C)CN([C@H](C)CO)S3(=O)=O)c1,8.78%
15,COc1cccc(C#Cc2ccc3c(c2)O[C@H](CN(C)C)[C@H](C)CN([C@@H](C)CO)S3(=O)=O)c1,-8.62% [at 1.95 µM]
16,C[C@H]1CN([C@@H](C)CO)S(=O)(=O)c2ccc(C#Cc3ccccc3F)cc2O[C@@H]1CN(C)C,20.5%
17,CCCN1C[C@@H](C)[C@@H](OC)CN(C)C(=O)c2cc(NC(=O)CC)ccc2OC[C@@H]1C,8.06%
18,C[C@H](CO)N1C[C@H](C)[C@H](CN(C)C(=O)Nc2cccc(F)c2)Oc2cc(C#CC3(O)CCCC3)ccc2S1(=O)=O,50.2%
19,Cc1ccc(-c2ccc3c(c2)O[C@H](CN(C)Cc2cccnc2)[C@@H](C)CN([C@@H](C)CO)S3(=O)=O)cc1,36.5%
20,CO[C@H]1CN(C)C(=O)c2ccc(NC(=O)c3cccc(F)c3)cc2OC[C@H](C)N(C(C)=O)C[C@@H]1C,-20.5%

row,SMILES,max activity
1,COc1ccc(S(=O)(=O)N(C)C[C@@H]2Oc3ncc(-c4ccc(F)cc4)cc3C(=O)N([C@H](C)CO)C[C@@H]2C)cc1,-7.45%
2,C[C@H](C(=O)N(C)C[C@H]1OCc2ccccc2-c2ccccc2C(=O)N([C@@H](C)CO)C[C@@H]1C)c1ccccc1,-4.71% [at 0.5 µM]
3,C[C@@H]1CN([C@H](C)CO)C(=O)c2cc(C#CCN(C)C)cnc2O[C@H]1CN(C)Cc1ccccc1F,24.5%
4,NC(=O)[C@H]1[C@@H]2C(=O)O[C@@H](c3ccccc3)[C@@H](c3ccccc3)N2[C@@H](c2ccccc2OCCO)[C@]12C(=O)Nc1ccc(C#CC3(O)CCCCCC3)cc12,16.8% [at 8 µM]
5,COc1ccc(C#Cc2ccc3c(c2)[C@]2(C(=O)N3)[C@H](C(N)=O)[C@H]3C(=O)O[C@H](c4ccccc4)[C@H](c4ccccc4)N3[C@@H]2c2ccc(O)cc2)cc1,23.8%
6,CC(=O)N(C)C[C@@H]1Oc2ncc(C#Cc3ccc(F)cc3)cc2C(=O)N([C@H](C)CO)C[C@@H]1C,22.7%
7,C[C@H]1CN([C@@H](C)CO)C(=O)c2cc(NC(=O)Nc3cccc4ccccc34)ccc2O[C@@H]1CN(C)S(=O)(=O)c1ccccc1,37.2%
8,CO[C@H]1CN(C)C(=O)c2cc(NS(C)(=O)=O)ccc2OC[C@H](C)N(Cc2ccccn2)C[C@@H]1C,2.2%
9,CO[C@H](CN(C)Cc1cc(F)ccc1F)[C@@H](C)CN(C(=O)Nc1ccc(F)cc1)[C@@H](C)CO,21.5%
10,C/C=C/[C@@H](CCn1cc(CCO)nn1)[Si](C)(C)c1ccc(OC)cc1,-14.8% [at 0.5 µM]
11,C[C@H](NC(=O)N(C)C[C@@H]1OCc2ccccc2-c2c(n(C)c3ccccc23)C(=O)N([C@@H](C)CO)C[C@H]1C)c1ccccc1,26.5% [at 8 µM]
12,CN(C)CCCNC(=O)[C@H]1[C@H](CO)[C@H]2Cn3c(ccc(-c4cccc(F)c4)c3=O)[C@@H]1N2C,-8.59%
13,CNC[C@H]1Oc2cc(-c3ccccc3F)ccc2S(=O)(=O)N([C@H](C)CO)C[C@@H]1C,14%
14,Cc1ccccc1-c1ccc2c(c1)O[C@@H](CN(C)Cc1ccncc1)[C@@H](C)CN([C@@H](C)CO)S2(=O)=O,40.4%
15,C/C=C/c1cnc2c(c1)C(=O)N([C@@H](C)CO)C[C@@H](C)[C@@H](CN(C)Cc1ccc(F)cc1)O2,19.7%
16,C[C@H](CO)N1C[C@H](C)[C@H](CN(C)Cc2ccc(C(=O)O)cc2)Oc2ncc(C#CCN(C)C)cc2C1=O,-7.61% [at 8 µM]
17,CO[C@@H]1CN(C)C(=O)c2ccc(NC(=O)c3nc4ccccc4s3)cc2OC[C@H](C)N(Cc2cccnc2)C[C@@H]1C,-17.1% [at 1.95 µM]
18,CCCN1C[C@H](C)[C@@H](OC)CN(C)C(=O)c2cc(NC(=O)CC)ccc2OC[C@H]1C,-10.4% [at 0.5 µM]
19,Cc1ccc(-c2ccc3c(c2)O[C@H](CN(C)Cc2ccncc2)[C@@H](C)CN([C@H](C)CO)S3(=O)=O)cc1,-11.4% [at 8 µM]
